Experiment [1] addresses Calcium and integrin-binding protein 1 (Homo sapiens) (UniProt Q99828). The experiment can be described thus: Primary qHTS for Identification of Calcium Integrin Binding Protein 1 (CIB1) Competitor (AID 1508620).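 Further: GST tagged CIB1 binding a fluorescein labelled alphaIIb integrin peptide tracer; top concentration of the series differs between compounds.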 An outline of the steps:
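Fluorescence polarization competition: GST-tagged CIB1 (1 uM final) preincubated with compound 15 min at room temperature, then FITC-labelled alphaIIb peptide (100 nM final) added. After 15 min at room temperature, polarization read at Ex 480/Em 540.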
For orientation: Quantitative high-throughput screening tests each substance at several concentrations.

The target in experiment [2] is Cytochrome P450 2D6 (Homo sapiens) (UniProt P10635). The experiment can be described thus: Cytochrome P450 family 2 subfamily D member 6 (CYP2D6) small molecule antagonists: luciferase biochemical (cell-free) qHTS assay (AID 1645840; active means well fitted curve in the direction sought with a large enough effect in the repeat runs; an effect the other way counts as inactive or inconclusive; further: nearly all actives have a fitted effect of over 55% in size; further: potency means the concentration at half of the fitted maximal effect). An outline of the steps:
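P450-Glo luminescent screen: recombinant CYP2D6 enzyme–proluciferin substrate mix preincubated with compound 10 min at room temperature, then NADPH regeneration added for 1 h at room temperature. Detection reagent added for 20 min; luciferin light read as relative luminescence units.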

The target in experiment [3] is Cytochrome P450 2C9 (Homo sapiens) (UniProt P11712). The experiment can be described thus: Cytochrome P450 family 2 subfamily C member 9 (CYP2C9) small molecule antagonists: luciferase biochemical (cell-free) qHTS assay (AID 1645842; active means well fitted curve in the direction sought with a large enough effect in the repeat runs; an effect the other way counts as inactive or inconclusive; further: nearly all actives have a fitted effect of over 55% in size; further: potency means the concentration at half of the fitted maximal effect). An outline of the steps: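 Luminescence, after 20 min with luciferin detection reagent, reflected CYP2C9 turnover during a 1 h NADPH-driven reaction at 37C. Enzyme-substrate mix contained 0.4% bovine serum albumin and was preincubated with compound 10 min at room temperature.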

Experiment [4] can be described thus: Primary qHTS for inhibitors of nuclear receptor binding SET domain protein 2 (NSD2) in an isogenic RCH-ACV NSD2 p.E1099K mutant (9B) (AID 1645876). Further: nearly all actives have a fitted effect of over 70% in size. Further: potency means the concentration at half of the fitted maximal effect.
For experiment [5], the target named is N-terminal Xaa-Pro-Lys N-methyltransferase 1 (Homo sapiens) (UniProt Q9BV86). The experiment can be described thus: Confirmatory qHTS for Inhibitors of N-terminal methyltransferase 1 (NTMT1): MTaseGlo Assay (AID 1645874).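 Further: luminescence from SAH made as NTMT1 methylates SPKRIA peptide using SAM; series mostly up to about 100 µM; nearly all actives have a fitted effect of over 65% in size.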 An outline of the steps: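 qHTS format: NTMT1 125 nM, SAM 100 uM, peptide SPKRIA 1 uM final; 15 min compound preincubation, 30 min reaction at room temperature. MTase-Glo luminescence.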

The nature of experiment [6]: Primary qHTS for inhibitors of nuclear receptor binding SET domain protein 2 (NSD2) in an RCH-ACV wild type WT cells (2C) (AID 1645877). Further: nearly all actives have a fitted effect of over 70% in size. Further: potency means the concentration at half of the fitted maximal effect.

“And” between values parts separate entries of the source, which are not always exact repeats. Equal entries are not always repeated. Records with an inconclusive call do not appear. The source made the active and inactive calls. Unless noted, the call rests on the fitted dose curve; in most records, active means well fitted curve in the direction sought with a large enough effect; inconclusive means small, poorly fitted or top-dose-only effect, or another doubt; inactive means no such curve, though single readings can be large; an effect the other way counts as inactive or inconclusive.

Cytochrome P450 2C9 (Homo sapiens), sequence (P11712 whole entry, looked up): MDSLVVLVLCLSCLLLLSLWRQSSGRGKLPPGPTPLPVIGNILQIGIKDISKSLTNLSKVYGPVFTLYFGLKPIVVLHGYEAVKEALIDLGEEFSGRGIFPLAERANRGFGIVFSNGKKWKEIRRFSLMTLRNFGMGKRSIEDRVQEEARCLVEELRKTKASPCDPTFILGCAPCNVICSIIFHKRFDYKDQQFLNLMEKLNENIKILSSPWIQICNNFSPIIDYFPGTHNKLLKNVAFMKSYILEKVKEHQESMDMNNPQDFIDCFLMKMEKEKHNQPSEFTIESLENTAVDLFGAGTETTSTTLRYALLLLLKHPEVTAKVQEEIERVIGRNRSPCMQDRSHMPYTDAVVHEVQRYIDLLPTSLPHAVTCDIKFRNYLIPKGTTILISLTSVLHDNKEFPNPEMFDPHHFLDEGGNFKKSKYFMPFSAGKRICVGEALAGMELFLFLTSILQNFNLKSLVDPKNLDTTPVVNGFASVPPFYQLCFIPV
Cytochrome P450 2D6 (Homo sapiens), sequence (P10635 whole entry, looked up): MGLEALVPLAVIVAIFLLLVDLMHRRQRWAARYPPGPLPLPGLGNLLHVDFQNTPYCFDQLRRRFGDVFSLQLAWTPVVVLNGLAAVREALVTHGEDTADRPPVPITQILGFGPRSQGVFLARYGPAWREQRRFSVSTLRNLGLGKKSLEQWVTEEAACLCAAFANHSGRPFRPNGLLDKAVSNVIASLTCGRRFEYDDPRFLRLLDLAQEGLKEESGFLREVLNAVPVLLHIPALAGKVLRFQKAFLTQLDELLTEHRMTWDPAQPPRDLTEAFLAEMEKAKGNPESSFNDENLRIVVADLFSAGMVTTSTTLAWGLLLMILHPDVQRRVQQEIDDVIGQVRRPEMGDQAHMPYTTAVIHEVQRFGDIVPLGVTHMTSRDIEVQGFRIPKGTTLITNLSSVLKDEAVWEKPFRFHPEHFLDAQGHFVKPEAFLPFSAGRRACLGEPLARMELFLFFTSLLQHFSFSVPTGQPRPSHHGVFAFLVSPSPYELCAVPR
Calcium and integrin-binding protein 1 (Homo sapiens), sequence (Q99828 whole entry, looked up): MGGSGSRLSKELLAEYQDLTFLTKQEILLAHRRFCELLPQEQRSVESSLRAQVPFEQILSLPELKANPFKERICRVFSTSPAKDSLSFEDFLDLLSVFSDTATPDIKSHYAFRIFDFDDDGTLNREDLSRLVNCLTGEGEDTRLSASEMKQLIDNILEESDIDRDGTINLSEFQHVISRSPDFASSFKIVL
N-terminal Xaa-Pro-Lys N-methyltransferase 1 (Homo sapiens), sequence (Q9BV86 whole entry, looked up): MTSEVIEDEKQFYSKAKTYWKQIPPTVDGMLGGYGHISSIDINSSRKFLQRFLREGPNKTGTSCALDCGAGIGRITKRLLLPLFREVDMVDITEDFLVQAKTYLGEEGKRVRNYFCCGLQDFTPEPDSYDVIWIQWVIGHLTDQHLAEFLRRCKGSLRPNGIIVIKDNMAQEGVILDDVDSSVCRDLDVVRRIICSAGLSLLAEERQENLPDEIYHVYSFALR

On to `CN(C)CCN(Cc1ccc(-c2ccc(CNCCc3ccccc3)cc2)cc1)C(=O)CCC1CCCC1`, for which the Potency entry in experiment [1] was “inactive”. Further, the Potency in experiment [2] was 0.601 µM (active); in experiment [3] it was 19 µM (active); in experiment [4], 2.58 µM (active).
As to `Fc1ccc(-c2cncc(CN3CCN(c4cccc5c4OCCO5)CC3)c2)cc1`, the Potency result in experiment [1] is “inactive”. Further, the Potency in experiment [2] was 9.52 µM (active); in experiment [3], 10.7 µM (active).
`O=S(=O)(Cc1ccccc1)Nc1ccc(-c2ccc3c(cnn3-c3ccc(F)cc3)c2)c(C(F)(F)F)c1`: the Potency entry in experiment [1], in experiment [2] and in experiment [5] was “inactive” in each case. The Potency in experiment [3] was 6.01 µM (active); in experiment [4], 18.3 µM (active); in experiment [6], 0.183 µM (active).
For `Cc1[nH]c(/C=C2\C(=O)Nc3ccc(F)cc32)c(C)c1C(=O)NCCN1CCCC1`, the Potency result in experiment [1], in experiment [2] and in experiment [3] was “inactive” in each case. The Potency in experiment [4] was 16.3 µM (active) and 7.23 µM (active).
Turning to `COc1ccc2nc(-c3cc(OC)c(OC)c(OC)c3)cc(C(=O)NCC(=O)Nc3ccc(C(C)=O)cc3)c2c1`, the Potency entry in experiment [1], in experiment [2] and in experiment [5] was “inactive” throughout. Moreover, the figures for the Potency in experiment [3] and in experiment [4] were 7.56 µM (active) and 12.9 µM (active), respectively.
For `CC(C)NC(=O)COc1cccc(-c2nc(Nc3ccc4[nH]ncc4c3)c3ccccc3n2)c1`, the Potency result in experiment [1] was “inactive”. For the same compound, the Potency in experiment [2] was 2.68 µM (active); in experiment [3] it was 0.19 µM (active); in experiment [4] it was 7.42 µM (active).
The matching figures for `O=c1cc(N2CCN(c3cccc(C(F)(F)F)c3)CC2)[nH]c(=O)n1C1CCCCC1`: “inactive”, “inactive”, 3.01 µM (active) and “inactive”.
Consider `CC(C)(C[C@@](O)(Cc1cc2ccncc2[nH]1)C(F)(F)F)c1cc(F)ccc1O`, for which the Potency result in experiment [1] was “inactive”. In addition, the Potency is 0.134 µM (active) in experiment [2], 0.301 µM (active) in experiment [3], 10.3 µM (active) in experiment [4] and 0.163 µM (active) in experiment [6].
For `O=C(NCCN1CCOCC1)c1cc2c(Oc3ccc(NC(=O)C4(C(=O)Nc5ccc(F)cc5)CC4)cc3)ccnc2[nH]1` the same measures were “inactive”, 19 µM (active), 12 µM (active), 23 µM (active) and 12.9 µM (active).
Regarding `CCCc1cc(C)[nH]c(=O)c1CNC(=O)c1cc(-c2ccnc(N3CCN(C)CC3)c2)cc2c1cnn2C(C)C`, the Potency entry in experiment [1] is “inactive”. The Potency was 23.9 µM (active) in experiment [2]; 13.5 µM (active) in experiment [3]; 12.9 µM (active) and 16.6 µM (active) in experiment [4]; 9.16 µM (active) and 16.6 µM (active) in experiment [6].
On to `OC1(CN2CCC(COc3noc4cccc(O[C@@H]5CCOC5)c34)CC2)CCOCC1`, for which the Potency result in experiment [1], in experiment [4] and in experiment [6] was “inactive” each time. Further, the Potency in experiment [2] was 6.74 µM (active); in experiment [3], 9.52 µM (active).
For the compound `COc1cc(CN(CCN)C(=O)c2cccs2)ccc1OCc1ccccc1`, the Potency result in experiment [1] is “inactive”. The Potency in experiment [2] is 0.849 µM (active); in experiment [3] it was 10.7 µM (active); in experiment [4], 18.3 µM (active); in experiment [6], 20.5 µM (active).
In the case of `COc1ccccc1N1CCN(CC(C(=O)NC(C)(C)C)c2ccccc2)CC1` (stereo not given), the Potency result in experiment [1], in experiment [4] and in experiment [6] was “inactive” in each case. Moreover, the values for the Potency in experiment [2] and in experiment [3] were 1.69 µM (active) and 12 µM (active), respectively.
Take `O=C(NCCCNc1nc(Nc2cccc(CN3CCOCC3)c2)ncc1C1CC1)C1CCC1`: in experiment [1], the Potency result is “inactive”. Further, the Potency was 6.01 µM (active) in experiment [2], 8.49 µM (active) in experiment [3], 2.63 µM (active) in experiment [4] and 1.18 µM (active) in experiment [6].
The matching figures for `CCOc1ccc(CCNC(=O)c2cc3sc(Cl)cc3n2C)cc1OCC`: “inactive”, “inactive”, 2.39 µM (active), “inactive” and “inactive”.
For `CCOc1ccc(S(=O)(=O)N2CCCCCC2)c2ccccc12` the same measures were “inactive”, “inactive”, 7.56 µM (active), “inactive” and “inactive”.
The matching figures for `CC(C)S(=O)(=O)c1ccc2nccc(Nc3ccc4scnc4c3)c2c1`: “inactive”, 10.7 µM (active), 6.74 µM (active), 9.34 µM (active) and 10.5 µM (active).
As for `N#Cc1ccc(COC[C@H]2O[C@@H](n3c(NCc4ccc(Cl)c(Cl)c4)nc4c(N)ncnc43)[C@H](O)[C@@H]2O)cc1`, in experiment [1], the Potency result is “inactive”. Moreover, the Potency was 10.7 µM (active) in experiment [2], 10.7 µM (active) in experiment [3], 14.8 µM (active) in experiment [4] and 9.34 µM (active) in experiment [6].
As to `CCC(C)CNCC(=O)N1CCc2sccc2C1COc1cccc(C)c1` (stereo not given), in experiment [1], the Potency result was “inactive”. In addition, the Potency was 0.0952 µM (active) in experiment [2], 13.5 µM (active) in experiment [3], 16.3 µM (active) in experiment [4] and 20.5 µM (active) in experiment [6].
For the compound `Cc1nc(C#Cc2ccnc(Cl)c2)c(C)n1-c1ccc(OC(F)(F)F)cc1`, the Potency entry in experiment [1] is “inactive”. The Potency in experiment [2] was 10.7 µM (active); in experiment [3], 8.49 µM (active); in experiment [4], 18.3 µM (active); in experiment [6], 10.3 µM (active).
The matching figures for `COC(=O)c1ccc(N2CCN(C)CC2)c(NC(=O)c2cccc(OC)c2)c1`: “inactive”, 6.01 µM (active), “inactive”, “inactive” and “inactive”.
As to `Oc1cccc(C2NC(=S)Nc3cccc(F)c32)c1` (stereo not given), the Potency result in experiment [1] was “inactive”. Also, the Potency in experiment [2] was 7.56 µM (active); in experiment [3], 15.1 µM (active); in experiment [4], 3.65 µM (active); in experiment [6], 4.09 µM (active).
With `COC(C)(C)CCn1nc(Nc2c(C)cccc2C)c2cnc(Nc3ccc(OCCN4CCCC4)c(F)c3)nc21`, in experiment [1], the Potency result was “inactive”. The Potency in experiment [2] was 15.1 µM (active); in experiment [3] it was 6.01 µM (active); in experiment [4], 103 nM (active) and 263 nM (active); in experiment [6] it was 163 nM (active) and 468 nM (active).

The record behind these values is PubChem BioAssay (NCATS).
